Results as given in PubChem BioAssay AID2284353 (EPA ToxCast).
Inconclusive results are not listed. Activity calls are given as the source filed them. Rule for the calls: active = hit-call score of the fitted dose curve at least 0.9, where 1 is the maximum; inconclusive = response in the unintended direction; inactive = score below 0.9.

System: Japanese medaka Peroxisome Proliferator-activated Receptor gamma (PPARg), gene 100304459
Experiment: ATG_jmPPARg_EcoTox2: Attagene TRANS-FACTORIAL EcoTox-2 HepG2 Assay for Japanese medaka Peroxisome Proliferator-activated Receptor gamma (PPARg)
Description: ATG_EcoTox2 is a cell-based, multiplexed assay created by modifying the existing Attagene TRANS-FACTORIAL system to include a panel of nuclear receptors from some or all the following species: human (Homo sapiens), african clawed frog (Xenopus laevis), rainbow trout (Oncorhynchus mykiss), japanese medaka (Oryzias latipes), and zebrafish (Danio rerio). The ECOTOX2-FACTORIAL format uses HepG2, a human liver cell line, with measurements taken at 24 hours after chemical dosing in a 24-well plate. ATG_jmPPARg_EcoTox2 is one of 29 assay components calculated in the ATG_EcoTox2 assay. It is designed to make measurements of mRNA induction, a form of inducible reporter, as detected with fluorescence intensity signals by Reverse transcription polymerase chain reaction (RT-PCR) and Capillary electrophoresis technology.The assay endpoint ATG_jmPPARg_EcoTox2 was analyzed in the positive analysis fitting direction relative to DMSO as the negative control and baseline of activity. Using a type of inducible reporter, measures of mRNA for gain-of-signal activity can be used to understand the reporter gene at the transcription factor-level as they relate to the gene PPARg. Furthermore, this assay endpoint can be referred to as a primary readout, because this assay has produced multiple assay endpoints where this one serves a reporter gene function. To generalize the intended target to other relatable targets, this assay endpoint is annotated to the nuclear receptor intended target family, where the subfamily is non-steroidal.
Human liver HepG2 cells are transiently transfected with multiple reporter transcription units (MRTUs) in 6-well plates using FuGene 6 reagent (Roche; 3 ml FuGene/1 mg DNA). The MRTU constructs are regulated by a cis-regulating element (promoter). Each RTU expresses a GAL4-UAS that regulates the transcription of a nearby target reporter gene sequence. A major difference between the CIS and TRANS system is that in CIS activities of endogenous TFs are measured, whereas the TRANS assay evaluates changes in activities of exogenous, chimeric NR-Gal4 proteins. […] At the end of 24 hour incubation, total RNA was isolated using TriZol reagent (Invitrogen). The isolated RNA is then reverse-transcribed using oligo(dT) primer and Mo-MLV reverse transcriptase (Invitrogen) with DNAse I (Ambion) treatment for 30 min. The one-tenth of the produced cDNA was amplified by PCR using Taq DNA polymerase (Invitrogen) and two reporter sequence-specific primers. The PCR products were fluorescently labeled by primer extension with 6-arboxyfluorescein (6-FAM) 5'-labeled reporter sequence-specific primer (2 min at 95 C, 20 s at 68 C and 10 min at 72 C) and these products were digested with 5U of HpaI (New England Biolabs) for 2h at 37 C. The fragments were purified using Qiaquick PCR columns (Qiagen), analyzed on an ABI 3130xL genetic analyzer (Applied Biosystems) with peak positions identified by using a set of X-rhodamine (ROX)-labeled MapMarker1000 molecular weight standards (BioVentures). The raw capillary electrophoresis data was processed using Attagraph software (Attagene).

Row | SMILES | outcome | AC50
1 | CC(C)OC(=O)C(C)(C)Oc1ccc(C(=O)c2ccc(Cl)cc2)cc1 | inactive | –
2 | C=C(c1ccc(C(=O)O)cc1)c1cc2c(cc1C)C(C)(C)CCC2(C)C | – | 5.55 µM (active)
3 | Cc1c(C)c2c(c(C)c1O)CCC(C)(COc1ccc(CC3SC(=O)NC3=O)cc1)O2 (stereo not drawn) | inactive | –
4 | CC(c1cc2ccccc2s1)N(O)C(N)=O (stereo not drawn) | inactive | –
5 | C[C@]12C=CC(=O)C=C1CC[C@@H]1[C@@H]2C(=O)C[C@@]2(C)[C@H]1CC[C@]2(O)C(=O)CO | inactive | –
6 | Cc1nc(-c2ccc(C(F)(F)F)cc2)sc1C(=O)NCc1ccc(OC(C)(C)C(=O)O)cc1 | – | 20.9 µM (active)
7 | Cc1ccc(C)c(OCCCC(C)(C)C(=O)O)c1 | inactive | –
8 | CN(CCOc1ccc(CC2SC(=O)NC2=O)cc1)c1ccccn1 (stereo not drawn) | inactive | –
